# From PubChem
# CYP2C9 inh: human CYP2C9 inhibition. 96,000 compounds, 20% hits. AID 777. CYP2C9 Supersomes, luciferin-H conversion, luminescence. inhibition, % at 5 µM;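 active means blocking of liver enzyme CYP2C9 beyond about 50% at 5 µM, limit read from the data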
# Target sequence (P11712 whole entry, looked up): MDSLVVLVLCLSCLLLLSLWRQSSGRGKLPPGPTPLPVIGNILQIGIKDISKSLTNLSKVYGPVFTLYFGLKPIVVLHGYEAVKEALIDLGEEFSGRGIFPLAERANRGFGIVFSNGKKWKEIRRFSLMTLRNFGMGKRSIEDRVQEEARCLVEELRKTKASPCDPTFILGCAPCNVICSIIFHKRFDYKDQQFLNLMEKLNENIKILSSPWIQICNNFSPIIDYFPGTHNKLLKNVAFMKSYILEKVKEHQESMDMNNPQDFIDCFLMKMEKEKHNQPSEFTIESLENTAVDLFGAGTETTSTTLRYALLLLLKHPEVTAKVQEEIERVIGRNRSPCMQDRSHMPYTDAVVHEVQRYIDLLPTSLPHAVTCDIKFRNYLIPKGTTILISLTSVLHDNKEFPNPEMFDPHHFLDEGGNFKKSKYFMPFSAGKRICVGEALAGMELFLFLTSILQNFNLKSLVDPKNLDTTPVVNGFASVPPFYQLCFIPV
# CYP2C19 activ: increases human CYP2C19 enzyme activity. P33261. recombinant CYP2C19, luciferin-H EGE luminescence; stronger effect = higher value; 0 = fully inhibited enzyme, 1 = untreated enzyme. activation factor at 5 µM. 96,000 tested, under 10 active;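 active means activation factor of at least 2 at 5 µM in the primary screen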;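 further: 0 = wells with 2.5 mM tranylcypromine and 1 = vehicle-only wells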
# CYP2C19 inhib: inhibitors of human CYP2C19; P33261; 96,000 compounds, 21% hits; inhibition, % at 5 µM; CYP2C19 Supersomes, luciferin-H EGE luminescence, 30 min;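 active means CYP2C19 inhibition above a set limit at 5 µM in the primary screen, cut at about 50% in these data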;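 further: plate controls were negative control wells for no effect and 2.5 mM tranylcypromine positive control for full effect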
# CYP2C9 act: CYP2C9 (human) activation; P11712; recombinant CYP2C9, luciferin-H conversion, luminescence; stronger effect = higher value; factor 1 = untreated enzyme, 0 = blocked; activation factor at 5 µM; 96,000 compounds, 1.4% hits; AID 1024;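 active means activation factor of 2 or more for CYP2C9 at a 5 µM dose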;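 further: 0 = sulfaphenazole-blocked wells and 1 = vehicle-only wells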
# Mac1 fbg inh: blocks human CD11b/CD18 adhesion to fibrinogen | 93,000 compounds, 0.54% hits | inhibition, % at 10 µM | K562 CD11b/CD18 adhesion to fibrinogen, ATPlite luminescence; Mn2+ added to activate the integrin;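 active means primary inhibition of 50% or more at 10 µM, then 40% or more on retest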
# CD11b adhes enh: increases human CD11b/CD18 adhesion to fibrinogen. 93,000 compounds, 0.07% hits. K562 CD11b/CD18 adhesion to fibrinogen, ATPlite luminescence. activation, % at 10 µM;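 active means 10 µM primary screen giving 50% or more activity, confirmed by 40% or more on retest at that dose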
# * hit, by the source's call; x = no result given. Shown are actives, neighbours in structure and some others; about 28% of the full set was active somewhere.
SMILES,CYP2C9 inh,CYP2C19 activ,CYP2C19 inhib,CYP2C9 act,Mac1 fbg inh,CD11b adhes enh
CS(=O)(=O)Nc1nnc(SCC(=O)Nc2cccc([N+](=O)[O-])c2)s1,x,x,x,x,-10.2,-1.7
CCCSc1nnc(NC(=O)c2sc3nc(-c4cccs4)ccc3c2N)s1,53.2*,0.6,36.1,0.5,31.1,75.1
O=c1nc2scc(-c3ccccc3)n2c2ccccc12,2.0,0.8,15.9,1,-6.2,-5.5
O=C(Cn1c2ccccc2c(=O)c2cc([N+](=O)[O-])ccc21)Nc1ccccc1Cl,x,x,x,x,2.9,52.4
Cc1ccc(NC(=S)NC(NC(=O)c2ccccc2C)C(Cl)(Cl)Cl)c(C)c1 (centres undefined),73.1*,0.8,15.1,0.3,x,x
CC(=O)N1CCc2cc(S(=O)(=O)NC(CC(C)C)C(=O)Nc3cc(C(=O)O)ccc3C)ccc21 (centres undefined),-14.3,1.1,-10.9,1.1,x,x
COc1ccc(S(=O)(=O)N2CCC(N3CCCCC3)CC2)cc1,-6.6,0.9,7.6,1.1,3.8,13.1
Cn1ncc(N=Cc2ccccc2)c1C(N)=O,27.7,1,-0.6,0.7,-13.8,-2.1
Cc1ccc(C(=O)Nc2nc(-c3ccccc3)c(-c3ccccc3)o2)cc1,x,x,x,x,35.5,-0.6
CCC(C)c1ccc(NC(=S)NCc2cccs2)cc1 (centres undefined),32.6,0.4,58.3*,0.7,10.1,-4.8
CCCCc1ccc(N2C(=O)[C@@H]3C(CC(N)=O)NC4(C(=O)Nc5ccc(F)cc54)[C@@H]3C2=O)cc1 (some centres undefined),24.8,1.1,-8.2,0.8,13.6,0.0
Cc1ccc(S(=O)(=O)NC(CC(=O)NC2CCCC2)c2ccco2)cc1 (centres undefined),32.8,0.4,58.2*,0.7,4.7,-1.9
Cc1cc(S(=O)(=O)Nc2nc(CN3CCOCC3)nc3sc4c(c23)CCCC4)ccc1F,87.9*,0.4,59.8*,0.1,2.1,-6.1
COC(=O)c1cc(CN2CCN(c3ccccc3C)CC2)ccc1O,50.8*,0.6,40.9,0.5,-2.1,-1.9
CCn1c(SCC(=O)Nc2nnc(C)s2)nc2c(c1=O)SC(C)C2 (centres undefined),62.2*,1.1,-7.2,0.4,-11.5,-4.5
NC(=O)C1CCN(C(=O)c2cc3ccccn3n2)CC1,-13.3,1.1,-14.3,1.1,2.4,-3.1
O=C1C2ON(c3ccccc3)C(c3cccnc3)C2C(=O)N1Cc1ccccc1 (centres undefined),88.0*,0,100.4*,0.1,-0.2,0.6
CC(=O)c1cccc(OCC(=O)c2cc(C)n(-c3cc(C)on3)c2C)c1,78.5*,0.1,86.4*,0.2,2.0,-2.3
O=C1C2CCCN2C(c2cccc(Br)c2)N1c1ccc(F)cc1 (centres undefined),12.3,0.8,15.7,0.9,-4.3,1.7
Cc1ccc(NC(=S)N2CCOCC2)c(C)c1,2.9,0.9,8.5,1,-44.8,0.4
CC(C)CCNC(=O)NC(=O)COC(=O)C1CCN(S(=O)(=O)c2ccccc2F)CC1,x,x,x,x,3.6,0.5
COc1cccc(NS(=O)(=O)c2c(C)cc(C)cc2C)c1,57.5*,0,100.0*,0.4,-0.7,3.8
COc1ncnc2sc(-c3ccccc3)cc12,19.5,0.2,76.5*,0.8,-4.9,4.8
O=C(C1CCCN(S(=O)(=O)c2cccc3cccnc23)C1)N1CCc2ccccc21 (centres undefined),-29.4,0.7,29.4,1.3,11.9,-0.6
CCOC(=O)c1c(-c2ccccc2Cl)cn2ccccc12,78.3*,0.3,73.1*,0.2,-22.0,1.1
SMILES,CYP2C9 inh,CYP2C19 activ,CYP2C19 inhib,CYP2C9 act,Mac1 fbg inh,CD11b adhes enh
O=C(Nc1cccnc1)C1CC(c2ccc(Cl)c(Cl)c2)=NO1 (centres undefined),56.5*,0.1,93.5*,0.4,-16.2,-1.3
Cc1cc(C)c(S(C)(=O)=O)c(Oc2ccccc2C)n1,8.5,0.8,21.5,0.9,x,x
Cc1c(CCOC(=O)CC23CC4CC(CC(C4)C2)C3)sc[n+]1Cc1ccccc1,-20.4,1,-4.2,1.2,21.2,-2.5
CC(=O)N1CCC(N(C(=O)Nc2c(F)cccc2F)C(C)C)CC1,-14.0,1.2,-16.5,1.1,-6.0,0.0
CCNC(=O)CC1C(=O)N(c2ccc(F)cc2)C(=O)N1CCC(C)C (centres undefined),-4.6,0.9,10.6,1,-9.9,4.3
Cc1ccc(Cl)cc1NC(=O)Cn1cc2c(n1)CCCC2,19.7,0.8,21.6,0.8,-9.3,-2.8
O=C(CCCOc1ccccc1)Nc1ccc(S(=O)(=O)N2CCOCC2)cc1,70.2*,0.5,54.9*,0.3,3.9,-2.0
CCOC(=O)N1CCN(C(=O)c2ccc3c(=O)n(CCc4ccccc4)c(=S)[nH]c3c2)CC1,71.1*,0.3,71.8*,0.3,x,x
COc1ccc(S(=O)(=O)N2CCC(C(=O)NCc3ccco3)CC2)cc1,-82.4,1.1,-8.2,1.8,16.8,0.9
Cc1cc(C(=O)CN2CCCCC2)c(C)n1-c1ccc(F)cc1,x,x,x,x,3.4,3.1
O=C(NCCOCC(F)(F)C(F)F)c1cc(F)c(F)cc1Cl,14.9,0.6,38.1,0.9,-17.8,7.7
CC(=O)Nc1ccc(OCC(O)CN2CCN(c3ccc(C)c(Cl)c3)CC2)cc1 (centres undefined),72.6*,0.3,67.8*,0.3,2.9,0.6
Cc1csc(NC(=O)c2nc(-c3ccccc3)n(-c3ccccc3)n2)n1,75.3*,0.6,43.1,0.2,-10.8,-3.9
O=C1NC(c2ccc3c(c2)OCO3)Nc2ccccc21 (centres undefined),16.9,0.4,62.4*,0.8,1.0,-3.8
Cc1cc(C)nc(SCCCn2c(=O)[nH]c3ccccc32)n1,-38.9,0,97.3*,1.4,6.5,96.1
CCOC(=O)c1cc(CC)sc1NC(=O)c1cc(OC)c(OC)c(OC)c1,61.8*,0.9,13.7,0.4,-16.9,12.4
Cc1ccc(C(=O)NCCc2nnc3ccc(SCC(=O)Nc4c(C)cc(C)cc4C)nn23)cc1,x,x,x,x,-15.6,9.1
CCCCS(=O)(=O)/C=C\C=C/S(=O)(=O)CCCC,9.7,0.9,14.2,0.9,-11.7,-6.3
CC(=O)N(CCC(Cc1ccccc1)c1ccc2c(c1)OCO2)Cc1ccccc1F (centres undefined),95.9*,0.1,87.7*,0,27.2,-2.5
CCOc1ccc(C2C=C(c3ccc(C)cc3)Nc3ncnn32)cc1 (centres undefined),46.5,0.8,17.1,0.5,-16.6,0.7
O=C(c1cccn2c(=O)c3cc4ccccc4cc3nc12)N1CCN(c2ccccc2)CC1,29.5,0.7,29.5,0.7,-2.2,-1.9
CC(=O)Nc1ccc(S(=O)(=O)NCCc2ccc(S(N)(=O)=O)cc2)cc1,25.3,1.1,-6.7,0.7,-28.6,-1.6
Cc1ccc(CSc2nnc(-c3ccco3)o2)cc1,62.6*,0.5,48.1,0.4,-2.5,1.9
CC1Oc2ccccc2N(CC(=O)c2cccc(Cl)c2)C1=O (centres undefined),92.8*,0,96.9*,0.1,-6.0,-2.1
O=c1c2ccccc2nc(COc2ccccc2)n1/N=C/c1ccco1,78.8*,0.4,62.0*,0.2,-2.3,-2.4
N#Cc1cc2c(nc1SCc1cccnc1)CCCC2,60.1*,0.2,77.6*,0.4,-9.2,-0.4
